Several values for one entry are separate records, joined by “and”; a condition that tells them apart may be missing. Equal values may be shown once. The campaign covered roughly 340,000 compounds. About 3,300 (0.97%) were called active. Not shown: some 9% with an inconclusive outcome. Calls come from the whole dose curve; as a rule, active = well fitted inhibition curve with a large enough effect; inconclusive = small, poorly fitted or top-dose-only effect, or effect the other way; inactive = flat fitted curve, though single readings scatter. The list shows a part of the results.
Assay: qHTS Assay for Modulators of miRNAs and/or Inhibitors of miR-21; note: nearly all actives have a fitted effect of over 55% in size
Details: HeLa miR-21-FLuc reporter, luciferase luminescence, 48 h; actives lower the signal
Outline: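 Compounds were titrated across several concentrations (up to approximately 40 uM) and incubated 48 hours with HeLa miR-21-FLuc reporter cells (miR-21 target sequence downstream of FLuc, endogenous miR-21). Readout was firefly luciferase luminescence after lytic detection reagent.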
Potency is the fitted concentration of half-maximal effect.

Potency, active:
N#Cc1ccccc1OCC(=O)NC(=O)NCc1ccco1 6.56 µM
COc1cccc(C2(O)CC(C(F)(F)F)=NN2C(=O)c2ccccn2)c1 (stereo not drawn) 13.1 µM
COc1ccc(C(C#N)N2N=C(c3ccccc3)CC2c2ccccc2)cc1OC (stereo not drawn) 10.4 µM
CC1CCC/C(=C\Nc2ccc(C(=O)O)cc2)C1=O (stereo not drawn) 0.585 µM
Cc1c(-c2nnc(SCC(=O)Nc3ccccc3F)o2)nnn1-c1ccc(F)cc1 2.93 µM
CCS(=O)(=O)c1ccc2oc(Nc3ccccc3Br)nc2c1 2.07 µM
COc1ccc(NC(=O)Nc2nnc(-c3ccco3)s2)cc1 0.927 µM
NC(=O)c1ccccc1NC(=O)c1ccc(-c2ccc(Br)cc2)o1 1.17 µM
COc1ccc2nc(SCc3ccccc3)nc(C)c2c1 1.17 µM
CCOC(=O)/C(C#N)=C/Nc1ccccc1OC 5.21 µM
CCOC(=O)c1c(C)oc2c1c(C(c1ccccc1)N1CCOCC1)c(O)c1ccccc12 (stereo not drawn) 3.69 µM
NS(=O)(=O)c1cccc(NC(=O)CCSc2ccccc2Cl)c1 10.4 µM
O=C(c1ccc(F)cc1)c1ccc(N2CCCCC2)cc1 4.65 µM
O=C(c1cc(COc2ccc(F)cc2F)on1)N1C[C@H]2CC[C@H]1C2 13.1 µM
N/C(=N\NC(=O)Nc1ccc(Cl)cc1)c1ccccn1 3.29 µM
CCc1ccc(O)c(-c2cc(C(=O)Nc3cccnc3)[nH]n2)c1 2.33 µM
O=C(CSc1nnc(-c2ccccc2Cl)o1)N1CCOCC1 3.69 µM
COc1ccc(/C=C/C=C2\NC(=S)NC2=O)cc1 14.7 µM
COc1ccc(-c2cc(=O)c3ccccc3o2)cc1 5.85 µM
O=c1cc(-c2ccccc2F)oc2ccccc12 5.21 µM
Fc1cccc2sc(Nc3nc4cc5c(cc4s3)OCO5)nc12 3.69 µM
Fc1cccc2sc(Nc3nc4cc5c(cc4s3)OCCO5)nc12 0.208 µM
O=C(O)c1ccc(N=Nc2c(O)[nH]c3cc(Cl)ccc23)cc1 0.165 µM
O=C(O)c1ccc(N=Nc2c(O)[nH]c3ccc(Br)cc23)cc1 3.69 µM
COc1cc2c(cc1OC)-c1cc(Nc3ccc4c(c3)OCCO4)nc(=O)n1CC2 8.26 µM
CCc1nc2oc3ccccc3c(=O)c2c(=O)n1-c1ccc(C)cc1 1.65 µM
Cc1cc(C)n2c(nc3ccccc32)c1C(=O)NN 10.4 µM
Fc1ccc2nc(N3CCOCC3)sc2c1 16.5 µM
Clc1ccc(-c2nsc(N3CCOCC3)n2)c(Cl)c1 1.04 µM
Clc1cc(Cl)c2nc(N3CCOCC3)sc2c1 16.5 µM
Nc1nc2c(Cl)cc(Cl)cc2s1 18.5 µM
Fc1ccc2nc(N3CCCC3)sc2c1 4.14 µM
O=C(/C=C/c1ccc2c(c1)OCO2)c1ccc[nH]1 3.69 µM
COc1ccc(/C=C/C(=O)c2ccc[nH]2)c(OC)c1OC 14.7 µM
COc1ccc(/C=C/C(=O)c2ccc[nH]2)cc1OC 5.21 µM
CC(CCc1ccccc1)NC(=O)C(=O)Nc1ccccc1 (stereo not drawn) 1.65 µM
O=C(NCc1ccccn1)C(=O)Nc1ccccc1 6.56 µM
CC(C)CCNC(=O)c1ccc(-c2ccccc2)cc1 8.26 µM
CC(C)CCNC(=O)C(=O)Nc1ccccc1 2.07 µM
CS(=O)(=O)c1cnc2c(-c3ccc(F)cc3)cnn2c1N 1.85 µM
CS(=O)(=O)c1cnc2c(-c3ccsc3)cnn2c1N 5.21 µM
O/N=C(/CCc1ccccc1)c1ccc2c(c1)OCCO2 7.36 µM
O=C(CCc1ccccc1)c1ccc2c(c1)OCCCO2 3.69 µM
O=C(c1ccccc1)c1ccc2c(c1)OCCCO2 2.07 µM
Cc1cc(O)c(C(=O)Cc2csc(C)n2)c(O)c1 5.85 µM
Cc1oncc1-c1csc(-c2ccccc2)n1 5.21 µM
O=C1C2C(C(=O)N1/N=C/c1cccc([N+](=O)[O-])c1)C1C=CC2C12CC2 (stereo not drawn) 18.5 µM
Cc1cccc(NC(=O)Cn2c(/C=C/c3ccccc3)nc3ccccc32)c1 5.85 µM
O=C(Cn1c(/C=C/c2ccccc2)nc2ccccc21)Nc1ccc(F)cc1 5.21 µM
COc1ccc(C2CC(=O)c3ccccc3O2)cc1 (stereo not drawn) 16.5 µM
Cc1ccc2c(c1)OC(c1ccc3c(c1)OCCO3)CC2=O (stereo not drawn) 16.5 µM
O=C1CC(c2ccc3c(c2)OCCO3)Oc2ccccc21 (stereo not drawn) 14.7 µM
O=C1CC(c2ccc3c(c2)OCCO3)Oc2ccc([N+](=O)[O-])cc21 (stereo not drawn) 0.261 µM
CC(C)c1nc(C#N)c(NN)o1 16.5 µM
N/C(=N\OC(=O)/C=C/c1ccccc1Cl)c1ccncc1 0.414 µM
N/C(=N\OC(=O)/C=C/c1ccccc1Cl)c1cccnc1 2.07 µM
COc1ccc(-n2nc3cc(C)c(N)c(Br)c3n2)cc1 4.14 µM
CC1CCC/C(=N\Nc2ccc(Cl)c(C(=O)O)c2)C1 (stereo not drawn) 6.56 µM
O=[N+]([O-])c1ccc2cn(-c3ccccc3)nc2c1 1.65 µM
Cc1ccsc1/C=N/Nc1ncnc2nc[nH]c12 3.29 µM
Cc1ccccc1/C=N/Nc1ncnc2nc[nH]c12 6.56 µM
C(=N\Nc1ncnc2nc[nH]c12)/c1cccs1 4.14 µM
Fc1ccccc1/C=N/Nc1ncnc2nc[nH]c12 5.21 µM
COc1cccc(/C=N/N=C(\N)c2nonc2N)c1O 3.69 µM
COc1ccc(/C=N/N=C(\N)c2nonc2N)cc1OC 7.36 µM
N/C(=N\N=C\c1ccc(O)c(O)c1)c1nonc1N 8.26 µM
COc1ccccc1/C=N\N=C(\N)c1ccccn1 2.07 µM
N/C(=N\N=C\c1ccc(Br)o1)c1nonc1N 3.29 µM
COc1ccccc1OCc1cc(-c2ccccc2)no1 3.69 µM
Cc1cccc(OCc2cc(-c3ccccc3)no2)c1C 7.36 µM
Cc1ccc(-c2cc(N)n(-c3ccc(C)cc3)n2)cc1 11.7 µM and 1.85 µM
Cc1ccc(-c2cc(N)n(-c3ccc(F)cc3)n2)cc1 4.14 µM
O=C(O)c1cc(-c2ccc(C(F)(F)F)cc2)nc2n[nH]c(-c3ccccc3)c12 0.585 µM
COc1ccc(-c2ccc3ccccc3n2)cc1OC 2.07 µM
COc1ccc(-c2nc(-c3ccc(O)cc3O)cs2)cc1OC 5.85 µM
COc1ccc(-c2csc(-c3cccs3)n2)c(OC)c1 1.04 µM
COc1ccc(-c2csc(-c3cccs3)n2)cc1OC 6.56 µM
COc1ccc(Nc2nc(-c3cccs3)cs2)c(OC)c1 1.04 µM
Cc1ccc(/C=C2\OC(=O)c3ccccc32)cc1 3.69 µM
CSc1nsc(N/N=C/c2ccc3c(c2)OCO3)c1C#N 0.826 µM
Clc1ccccc1N/N=C/c1ccc2c(c1)OCO2 2.93 µM
O=C(O)c1cc(N/N=C/c2ccc(N3CCOCC3)cc2)ccc1Cl 2.07 µM
O=C(O)c1cc(N/N=C/c2ccc3c(c2)OCCO3)ccc1Cl 0.293 µM
CN(C)c1ccc(/C=C/C(=O)c2ccccc2O)cc1 4.14 µM
CN(C)c1ccc(C(=O)/C=C/c2ccccc2)cc1 5.21 µM
O=C1C(C=Nc2ccc(F)cc2)=C(O)c2ccccc21 2.07 µM
COC(=O)c1ccc(C(=O)N=c2sccn2C)cc1 4.14 µM
Cc1cccc(C(=O)N=c2sccn2C)c1[N+](=O)[O-] 4.65 µM
Cn1ccsc1=NC(=O)c1cccc(OC(F)F)c1 2.33 µM
Cn1ccsc1=NC(=O)c1ccc(S(=O)(=O)C(F)F)cc1 7.36 µM
Cn1ccsc1=NC(=O)c1ccc(OC(F)(F)F)cc1 4.65 µM
CCCCOc1ccc(C(=O)N=c2sccn2C)cc1OC 4.65 µM
CCCCCc1ccc(-c2ccc(C(=O)Oc3ccc(C(=O)OC)cc3)cc2)nc1 0.656 µM
CCCCc1ccc(-c2ccc(Br)cc2)nc1 3.69 µM
CCCCCc1ccc(-c2ccc(Br)cc2)nc1 3.69 µM
CCCOc1ccc(-c2nnc(N)s2)cc1 5.21 µM
CCCCOc1ccc(-c2nnc(N)s2)cc1 14.7 µM
CCCCCc1ccc(-c2nnc(N)s2)cc1 16.5 µM
COc1cc(-c2cc(=O)c3c(O)cc(O)cc3o2)ccc1O 4.14 µM
COc1cc(-c2cc(=O)c3ccccc3o2)ccc1O 8.26 µM
CCS(=O)(=O)n1nc(-c2ccc(Cl)cc2)nc1SCc1ccccc1 8.26 µM
CC(=O)c1cc(C#N)c(SCc2ccccn2)nc1C 7.36 µM
CC(=O)c1cc(C#N)c(SCc2ccccc2)nc1C 13.1 µM
CC(=O)c1cnc2nc(SCc3ccccc3)nn2c1C 5.21 µM
CC(O)CNCCCCOc1ccc(OCc2ccccc2)cc1 (stereo not drawn) 9.27 µM
C=CCNCCCCOc1ccc(OCc2ccccc2)cc1 7.36 µM
COCCCNCCCCOc1ccc(OCc2ccccc2)cc1 18.5 µM
CC(C)(C)C1(C)OC(=O)C(=Cc2ccc(OCC(=O)Nc3ccccc3)cc2)C(=O)O1 (stereo not drawn) 11.7 µM

Reference: PubChem BioAssay AID2289 (National Center for Advancing Translational Sciences (NCATS), 2010)
